Experimental data from PubChem BioAssay AID651660 (Broad Institute, 2012).
About 15 (0.8%) of roughly 1,900 compounds were called active. The entries come from a sample that favours actives as a whole. A number with no mark means an inactive call.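 Rule for the calls: active = every replicate shows at least 50% inhibition; inconclusive = mean inhibition at least 50% but some replicate below; inactive = the rest.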

Molecular target: DNA repair protein RAD52 homolog (Homo sapiens) (UniProt P43351)
Assay: RAD52 ssDNA annealing inhibitors, primary screen, biochemical, FRET, single point (AID 651660);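 note: 0% = median of neutral control wells and 100% = median of positive control wells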
Settings: Recombinant RAD52 ssDNA annealing, FRET fluorescence, 30 min; at 18.7 µM; hits give high values

Chain of DNA repair protein RAD52 homolog (Homo sapiens) (P43351 whole entry, looked up): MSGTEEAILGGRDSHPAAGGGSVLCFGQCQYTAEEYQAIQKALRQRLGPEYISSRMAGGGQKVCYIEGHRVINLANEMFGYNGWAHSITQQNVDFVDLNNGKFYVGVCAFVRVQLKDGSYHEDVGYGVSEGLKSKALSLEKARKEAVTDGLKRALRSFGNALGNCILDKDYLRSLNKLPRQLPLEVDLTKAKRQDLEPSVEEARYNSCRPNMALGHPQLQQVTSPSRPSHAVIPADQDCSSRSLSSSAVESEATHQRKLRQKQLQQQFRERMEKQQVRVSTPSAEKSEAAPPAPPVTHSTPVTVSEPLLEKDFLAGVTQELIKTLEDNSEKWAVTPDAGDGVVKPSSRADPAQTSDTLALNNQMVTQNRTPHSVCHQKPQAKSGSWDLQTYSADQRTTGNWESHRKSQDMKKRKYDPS

| SMILES | inhibition |
| --- | --- |
| NCCc1c[nH]c2ccc(F)cc12 | 0.119% |
| O=C1NCCN2CCCC12 (stereo not given) | -1.15% |
| CC(C)(C)C(O)C(Oc1ccc(Cl)cc1)n1cncn1 (stereo not given) | -119% |
| CCC1(c2ccccc2)C(=O)N(COC)C(=O)N(COC)C1=O | -5.47% |
| C=C1[C@@H](C)[C@H]2[C@H](Cc3ccccc3)NC(=O)[C@]23OC(=O)/C=C/[C@H](O)CCC[C@@H](C)C/C=C/[C@H]3[C@@H]1O | -0.777% |
| C[N+]1(C)CCOC(O)(c2ccc(-c3ccc(C4(O)C[N+](C)(C)CCO4)cc3)cc2)C1 (stereo not given) | 61.8% (active) |
| COc1cc2c3cc1Oc1cc(ccc1O)C[C@@H]1c4c(cc(OC)c(O)c4Oc4ccc(cc4)C[C@H]3N(C)CC2)CCN1C | 77.6% (active) |
| CCNC(=S)N(C)CCc1cc2c(c(OC)c1C=C1C(=O)N(C)C(=O)N(C)C1=O)OCO2 | -15% |
| CN1C(=O)N(C)C(=O)C2(Cc3ccccc3N3CCOCC32)C1=O (stereo not given) | -0.534% |
| c1cnc2c(c1)ccc1ncccc12 | -3.46% |
